Test results: PubChem BioAssay (NCATS)
Several values for one entry are separate records, joined by “and”; a condition that tells them apart may be missing. Equal values may be shown once. Results filed as inconclusive are left out. Activity calls are given as the source filed them. Unless noted, calls come from the whole dose curve; as a rule, active = well fitted curve in the direction sought with a large enough effect; inconclusive = small, poorly fitted or top-dose-only effect, or another doubt; inactive = no such curve, though single readings can be large; an effect the other way counts as inactive or inconclusive.

Key:
[1] = molecular target: Mitogen-activated protein kinase 10 (Mus musculus) (UniProt Q61831); assay: JNK3 AlphaScreen Assay (AID 530; active = well fitted curve in either direction with a large enough effect, not every such curve was filed as active;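 note: kinase came from lysate of stimulated human HepG2 cells; signal reports phosphorylation of biotinylated GST-cJun 1-79 at Ser73 with 10 µM ATP; % is set by controls: 0 for no effect and ±100 for the full control effect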)
Summary of the method: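 JNK3 came from HepG2 lysates pre-activated with IL-1beta and TNF-alpha and phosphorylated biotinylated GST-cJun (1-79) at 10 uM ATP, pH 7.6, room temperature. Compounds were titrated. AlphaScreen signal used anti-phospho-cJun (Ser73) antibody.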

[2] = Cell Viability - H-4-II-E (AID 543); note: nearly all actives have a fitted effect of over 35% in size; note: potency is the fitted concentration of half-maximal effect
Summary of the method: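 Rat hepatoma H-4-II-E cells (1500/well) were plated, incubated 5 hr at 37 °C, then exposed to compounds for 40 hr at 37 °C. Cellular ATP was read by CellTiter-Glo luminescence; AC50 came from Hill-equation fits of concentration-response data.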

[3] = MultiTox-Fluor Cytotoxicity Assay - LYMP1-001 - Live Cells (AID 947); note: potency is the fitted concentration of half-maximal effect;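 for activity change, negative = cytotoxicity: 0% = DMSO only and full inhibition = tetraoctylammonium bromide control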
[4] = Cell Viability - LYMP1-003 - Assay at 40 hr (AID 964); note: nearly all actives have a fitted effect of over 60% in size; note: potency is the fitted concentration of half-maximal effect
Summary of the method: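 Human lymphoblastoid LYMP1-003 cells, 2500/well in complete medium, rested 5 hr at 37 C, then exposed to compounds for 40 hr at 37 C. Viability read as intracellular ATP by CellTiter-Glo luminescence; AC50 from Hill fits of concentration-response data.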

[5] = Cell Viability - LYMP2-007 (AID 979);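 note: cells exposed to compound for 24 h before reading; nearly all actives have a fitted effect of over 60% in size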; note: potency is the fitted concentration of half-maximal effect;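 for activity change, negative = cytotoxicity: 0% = DMSO only and the negative end = 92 µM tetraoctylammonium bromide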
Summary of the method: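 Human lymphoblastoid cells (2500/well) were plated in complete medium, incubated 5 hr at 37 C, then exposed to compounds for 24 hr at 37 C. Intracellular ATP was read by CellTiter-Glo luminescence after 30 min at room temperature; AC50 from Hill fits.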

[6] = Cell Viability - LYMP2-014 (AID 983); note: nearly all actives have a fitted effect of over 50% in size; note: potency is the fitted concentration of half-maximal effect;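 for activity change, negative = cytotoxicity: plate controls were DMSO only for no effect and 92 µM tetraoctylammonium bromide for full effect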
Summary of the method: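 Human lymphoblastoid cells (2500/well) were pre-incubated 5 hr at 37 C, then exposed to compounds in complete medium for 24 hr at 37 C. Intracellular ATP was read by CellTiter-Glo luminescence after 30 min at room temperature; AC50 from Hill fits.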

[7] = molecular target: Bile acid receptor (Homo sapiens) (UniProt Q96RI1); assay: qHTS assay for small molecule antagonists of farnesoid X receptor signaling (AID 588526; calls by dose curve; note: potency is the fitted concentration of half-maximal effect)
Bile acid receptor (Homo sapiens), sequence (Q96RI1 whole entry, looked up): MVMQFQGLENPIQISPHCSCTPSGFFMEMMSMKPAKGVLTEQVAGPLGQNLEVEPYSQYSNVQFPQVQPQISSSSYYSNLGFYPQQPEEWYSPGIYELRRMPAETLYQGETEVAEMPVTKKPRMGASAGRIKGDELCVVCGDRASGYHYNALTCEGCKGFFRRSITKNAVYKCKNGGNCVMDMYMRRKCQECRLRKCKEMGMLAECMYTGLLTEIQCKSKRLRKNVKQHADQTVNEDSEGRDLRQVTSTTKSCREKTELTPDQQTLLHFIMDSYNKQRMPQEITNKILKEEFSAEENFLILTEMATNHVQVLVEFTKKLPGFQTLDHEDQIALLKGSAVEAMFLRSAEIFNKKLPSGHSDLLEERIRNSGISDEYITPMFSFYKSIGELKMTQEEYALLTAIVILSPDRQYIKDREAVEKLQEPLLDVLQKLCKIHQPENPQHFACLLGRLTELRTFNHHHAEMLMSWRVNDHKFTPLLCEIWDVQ
Summary of the method: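 Concentration-response titrations were fitted to the Hill equation for half-maximal inhibition and maximal response, with data normalised to 50 uM chenodeoxycholic acid and DMSO control wells. Cells: FXR-UAS-bla HEK293T, dialyzed FBS.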

[8] = qHTS assay for small molecule antagonists of peroxisome proliferator-activated receptor delta signaling (AID 588535); conditions: HEK293T PPARd-UAS-bla, beta-lactamase FRET ratio, 18 h; 460 nm channel;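 note: cells co-treated with a PPAR-delta agonist as stimulator during compound exposure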
Summary of the method: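 GeneBLAzer PPAR-delta-UAS-bla HEK293T cells in medium with 2% charcoal/dextran FBS were preincubated 5 hrs at 37 C, then given compounds, incubated 18 hrs at 37 C, and read by CCF4 beta-lactamase fluorescence; IC50 from Hill fits.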

[9] = molecular target: Retinoic acid receptor RXR-alpha (Homo sapiens) (UniProt P19793); assay: qHTS assay for small molecule antagonists of retinoid X receptor alpha signaling (AID 588546; active = well fitted inhibition curve with a large enough effect in the signal ratio, with a control signal flat, not every such curve was filed as active; the % refers to the signal ratio;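 note: cells stimulated with 9-cis-retinoic acid as agonist; % is set by controls: 0 for no effect and ±100 for the full control effect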); conditions: HEK293T RXRa-UAS-bla, beta-lactamase ratio, antagonist mode
Retinoic acid receptor RXR-alpha (Homo sapiens), sequence (P19793 whole entry, looked up): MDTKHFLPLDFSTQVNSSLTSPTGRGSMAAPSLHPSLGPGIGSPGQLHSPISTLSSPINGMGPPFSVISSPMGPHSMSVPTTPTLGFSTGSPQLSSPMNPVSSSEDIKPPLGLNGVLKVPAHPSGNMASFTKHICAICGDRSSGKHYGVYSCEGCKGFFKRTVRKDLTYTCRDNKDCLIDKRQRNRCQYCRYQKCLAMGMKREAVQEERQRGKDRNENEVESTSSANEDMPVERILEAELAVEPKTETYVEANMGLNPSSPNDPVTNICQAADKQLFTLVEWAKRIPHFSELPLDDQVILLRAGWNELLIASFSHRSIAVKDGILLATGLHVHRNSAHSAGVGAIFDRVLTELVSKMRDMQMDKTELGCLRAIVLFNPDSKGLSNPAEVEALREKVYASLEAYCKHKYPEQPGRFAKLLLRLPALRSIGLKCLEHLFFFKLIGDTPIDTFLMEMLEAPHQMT
Summary of the method: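 Beta-lactamase reporter inhibition, read as CCF4 fluorescence ratio (ex 405, em 460/530 nm) after 2 h at RT. HEK293T UAS-bla cells, 2500/well, were stimulated with 9-cis-RA at 500 or 100 nM final alongside test compound for 18 h at 37 C.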

[10] = molecular target: Thyroid hormone receptor beta (Homo sapiens) (UniProt P10828); assay: qHTS assay for small molecule antagonists of thyroid hormone receptor beta signaling (AID 588547; active = well fitted inhibition curve with a large enough effect in the signal ratio, with a control signal flat, not every such curve was filed as active; the % refers to the signal ratio;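 note: cells stimulated with 0.4 nM T3 agonist during compound exposure; % is set by controls: 0 for no effect and ±100 for the full control effect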); conditions: TR-UAS-bla HEK293, beta-lactamase ratio, antagonist mode, 18 h
Thyroid hormone receptor beta (Homo sapiens), sequence (P10828 whole entry, looked up): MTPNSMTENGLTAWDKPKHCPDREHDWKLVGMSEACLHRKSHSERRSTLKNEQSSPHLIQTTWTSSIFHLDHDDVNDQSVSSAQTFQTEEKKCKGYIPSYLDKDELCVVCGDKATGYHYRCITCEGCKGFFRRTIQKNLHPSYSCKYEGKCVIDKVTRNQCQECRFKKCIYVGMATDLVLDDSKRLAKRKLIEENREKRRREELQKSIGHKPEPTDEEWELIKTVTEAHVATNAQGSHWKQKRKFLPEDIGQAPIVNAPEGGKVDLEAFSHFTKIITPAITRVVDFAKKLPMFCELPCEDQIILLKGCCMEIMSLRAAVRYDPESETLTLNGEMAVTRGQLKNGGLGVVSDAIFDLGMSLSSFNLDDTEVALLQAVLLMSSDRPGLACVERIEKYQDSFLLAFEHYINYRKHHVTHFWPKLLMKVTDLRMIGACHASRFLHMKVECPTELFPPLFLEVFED
Summary of the method: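 TR-UAS-bla GripTite HEK293 cells in 2% charcoal/dextran FBS medium were preincubated 4 h at 37 C, given compound (0.59 nM to 92 uM) plus 0.4 nM T3 (final) for 18 h, then CCF4 for 2 h at RT; Hill fit gave IC50.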

[11] = qHTS assay for small molecule activators of the p53 signaling pathway (AID 651743; active = well fitted activation curve with a large enough effect in the signal ratio, not every such curve was filed as active; the % refers to the signal ratio; note: % of control where 0% means no effect); conditions: HCT-116 p53RE-bla, beta-lactamase FRET ratio, 16 h; activation: stronger effect = higher value
Summary of the method: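 p53RE-bla HCT-116 cells with a stably integrated beta-lactamase reporter under p53 response elements were plated, rested 5 hours at 37 C/5% CO2, then exposed to compounds in DMSO for 16 hours at 37 C. LiveBLAzer B/G FRET substrate was read after 2 hours at room temperature.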

[12] = Cell Viability - NIH 3T3 (AID 541); conditions: NIH 3T3 cell viability, qHTS; activity change, negative = cytotoxicity: at 92.2 µM (top of the series); note: nearly all actives have a fitted effect of over 25% in size; note: potency is the fitted concentration of half-maximal effect;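 for activity change, negative = cytotoxicity: plate controls were DMSO alone for no effect and tamoxifen positive control for full effect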
Summary of the method: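 NIH 3T3 mouse embryo fibroblasts (1000 cells/well) were plated in complete medium and treated with compound for 40 hr at 37 °C. Viability was read as intracellular ATP by CellTiter-Glo luminescence; AC50 values came from Hill-equation fits of concentration-response data.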

[13] = Cell Viability - LYMP2-004 (AID 966);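 note: plate controls were DMSO only for no effect and tetraoctylammonium bromide control for full effect; nearly all actives have a fitted effect of over 65% in size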
Summary of the method: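 Human lymphoblastoid cells (2500/well) in complete medium were treated with compounds for 24 hr at 37 C, then intracellular ATP was measured by CellTiter-Glo luminescence. AC50 values came from Hill-equation fits of concentration-response data.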

[14] = Cell Viability - LYMP2-025 (AID 976); note: potency is the fitted concentration of half-maximal effect;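 for activity change, negative = cytotoxicity: plate controls were DMSO only for no effect and tetraoctylammonium bromide control for full effect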
Summary of the method: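 Human lymphoblastoid LYMP2-025 cells (2500/well) were pre-incubated 5 hr at 37 C, then treated with compounds for 24 hr at 37 C in complete medium. Viability was read as intracellular ATP by CellTiter-Glo luminescence; AC50 from Hill fits.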

[15] = Cell Viability - LYMP2-016 (AID 984); note: nearly all actives have a fitted effect of over 55% in size; note: potency is the fitted concentration of half-maximal effect
Summary of the method: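 Concentration-dependent ATP depletion measured in LYMP2-016 lymphoblastoid cells, 24 h, 37 C; luciferase-based luminescent detection; Hill-equation AC50.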

[16] = molecular target: Vitamin D3 receptor (Homo sapiens) (UniProt P11473); assay: qHTS assay for small molecule antagonists of vitamin D receptor signaling (AID 588541; calls by dose curve;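 note: receptor activated by calcitriol during compound treatment; % is set by controls: 0 for no effect and ±100 for the full control effect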)
Vitamin D3 receptor (Homo sapiens), sequence (P11473 whole entry, looked up): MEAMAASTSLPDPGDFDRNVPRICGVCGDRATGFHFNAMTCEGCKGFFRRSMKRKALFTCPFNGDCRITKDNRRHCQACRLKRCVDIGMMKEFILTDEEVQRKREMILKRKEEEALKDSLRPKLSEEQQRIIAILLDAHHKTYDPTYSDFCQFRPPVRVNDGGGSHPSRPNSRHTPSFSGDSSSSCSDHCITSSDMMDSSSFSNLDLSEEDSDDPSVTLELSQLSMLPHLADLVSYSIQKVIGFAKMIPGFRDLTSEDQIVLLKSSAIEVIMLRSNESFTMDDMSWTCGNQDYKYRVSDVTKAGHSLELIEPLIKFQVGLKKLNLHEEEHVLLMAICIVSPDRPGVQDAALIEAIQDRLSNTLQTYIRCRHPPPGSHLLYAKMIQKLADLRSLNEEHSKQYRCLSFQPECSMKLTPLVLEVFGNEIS
Summary of the method: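 VDR-UAS-bla HEK293T cells (2000/well, 2% charcoal-stripped FBS) were treated with titrated compounds plus 1-alpha,25-dihydroxyvitamin D3 (50 nM or 3 nM final) for 16 h at 37 C. CCF4 beta-lactamase fluorescence was read; Hill fits gave IC50.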

[17] = Cell Viability - LYMP2-021 (AID 974);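 note: compound exposure lasts 24 hours at 37 °C; nearly all actives have a fitted effect of over 55% in size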; note: potency is the fitted concentration of half-maximal effect
Summary of the method: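 Human lymphoblastoid cells (2500/well) were preincubated 5 hr at 37 C, then exposed to compounds for 24 hr at 37 C in complete medium. Intracellular ATP was read by CellTiter-Glo luminescence; AC50 came from Hill-equation fits of concentration-response data.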

[18] = molecular target: Peroxisome proliferator-activated receptor gamma (Homo sapiens) (UniProt P37231); assay: qHTS assay for small molecule antagonists of peroxisome proliferator-activated receptor gamma signaling (AID 588537; active = well fitted inhibition curve with a large enough effect in the signal ratio, with a control signal flat, not every such curve was filed as active; the % refers to the signal ratio;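 note: reporter cells co-stimulated with 50 nM rosiglitazone agonist during compound treatment; % of control where 0% means no effect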)
Peroxisome proliferator-activated receptor gamma (Homo sapiens), sequence (P37231 whole entry, looked up): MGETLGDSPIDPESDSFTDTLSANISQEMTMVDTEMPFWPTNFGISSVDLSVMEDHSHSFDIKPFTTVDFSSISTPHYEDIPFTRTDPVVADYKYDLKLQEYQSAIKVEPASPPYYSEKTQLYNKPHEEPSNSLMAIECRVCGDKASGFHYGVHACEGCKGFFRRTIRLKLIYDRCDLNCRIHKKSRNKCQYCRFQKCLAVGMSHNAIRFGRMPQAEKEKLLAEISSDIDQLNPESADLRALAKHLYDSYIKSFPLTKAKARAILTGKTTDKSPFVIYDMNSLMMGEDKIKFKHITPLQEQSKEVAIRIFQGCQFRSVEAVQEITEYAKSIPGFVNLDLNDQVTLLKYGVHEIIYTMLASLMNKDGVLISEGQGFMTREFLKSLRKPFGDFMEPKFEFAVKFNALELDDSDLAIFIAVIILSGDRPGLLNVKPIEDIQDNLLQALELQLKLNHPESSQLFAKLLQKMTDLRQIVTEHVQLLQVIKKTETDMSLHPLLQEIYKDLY
Summary of the method: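 PPAR-gamma-UAS-bla HEK293 cells (3000/well, 1% charcoal/dextran-stripped FBS) were preincubated 6-6.5 h at 37 C, given titrated compounds, then stimulated with 50 nM rosiglitazone for 16 h. Beta-lactamase activity was read with CCF4 dye; IC50 came from Hill fits.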

[19] = Cell Viability - LYMP2-018 (AID 985);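 note: compound exposure lasted 24 hr at 37 °C; nearly all actives have a fitted effect of over 50% in size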; note: potency is the fitted concentration of half-maximal effect;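 for activity change, negative = cytotoxicity: plate controls were DMSO only for no effect and tetraoctylammonium bromide at 92 µM for full effect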
Summary of the method: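 Human lymphoblastoid cells (2500/well) were pre-incubated 5 hr at 37 C, then exposed to compounds for 24 hr at 37 C in complete medium. Viability was read as intracellular ATP by CellTiter-Glo luminescence; AC50 values came from Hill-equation fits.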

[20] = Cell Viability - Jurkat (AID 426;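 active = dose-dependent loss of cell ATP signal giving a full or clear fitted curve, ranked by lower potency value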; note: potency is the fitted concentration of half-maximal effect); conditions: qHTS
Summary of the method: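 Jurkat (clone E6-1, human T-cell leukemia) cells, 5000/well in complete medium, were exposed to compound for 40 hr at 37 °C. Viability was read as intracellular ATP by CellTiter-Glo luminescence; AC50 came from Hill fits of concentration-response data.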

CCCCC(CC)COCCCN (configuration not stated)
8.44%: max response [8]
inactive: Potency [1] | Potency [2] | Potency [3] | Potency [4] | Potency [5] | Potency [6] | Potency [7] | max response [9] 10.8% | activity change % (negative = inhibition) [10] 3.53% | activation [11] -2.34%

Cc1ccccc1OCC1CO1 (configuration not stated)
inactive: Potency [1] | activity change, negative = cytotoxicity [12] -29.7% | Potency [2] | Potency [3] | Potency [4] | Potency [13] | Potency [14] | Potency [5] | Potency [6] | Potency [15] | Potency [7] | Potency [16] | activation [11] -0.32%

NC(=O)Nc1nc2ccccc2[nH]1
-10.2%: max response [8]
inactive: Potency [1] | Potency [3] | Potency [5] | Potency [6] | Potency [7] | activity change % (negative = inhibition) [10] -13.1%

Cc1ccc(C(=O)O)cc1[N+](=O)[O-]
inactive: Potency [2] | Potency [3] | Potency [4] | Potency [17] | Potency [14] | Potency [5] | Potency [6] | Potency [18] | max response [9] 8.29% | activity change % (negative = inhibition) [10] 2.7%

OCC(CBr)(CBr)CBr
inactive: Potency [1] | Potency [13] | Potency [17] | Potency [5] | Potency [6] | Potency [19] | Potency [18] | activation [11] 0.524%
9.08%: max response [8]

Cc1ccc2ccc3cccc4ccc1c2c34
inactive: activity change, negative = cytotoxicity [12] -8.7% | Potency [2] | Potency [3] | Potency [17] | Potency [14] | Potency [6] | Potency [19] | Potency [18]
active: Potency [7] 44.7 µM
18.4%: max response [8]

Cc1ccc(N)cc1[N+](=O)[O-]
inactive: Potency [1] | Potency [2] | Potency [3] | Potency [13] | Potency [14] | Potency [5] | Potency [6] | Potency [15] | Potency [19] | Potency [18] | max response [9] -2.5% | activation [11] -0.0251%
35.9%: max response [8]

CC(C)COC(=O)COc1cc(Cl)c(Cl)cc1Cl
16.7%: max response [8]
inactive: activity change, negative = cytotoxicity [12] -0.53% | Potency [2] | Potency [3] | Potency [4] | Potency [13] | Potency [17] | Potency [6] | Potency [15] | Potency [19] | Potency [18] | activity change % (negative = inhibition) [10] 14.2% | activation [11] -1.51%

CCOc1ccc2nc(N)sc2c1
inactive: Potency [1] | Potency [3] | Potency [4] | Potency [13] | Potency [17] | Potency [5] | Potency [6] | Potency [19] | activity change % (negative = inhibition) [10] -4.05% | activation [11] -1.71%

CCCCCCc1ccc(-c2ccc(C#N)cc2)cc1
inactive: activity change, negative = cytotoxicity [12] -12.5% | Potency [2] | Potency [3] | Potency [4] | Potency [13] | Potency [17] | Potency [14] | Potency [5] | Potency [6] | max response [9] -14.6% | activity change % (negative = inhibition) [10] 6.73%
11%: max response [8]

COc1ccc(C(=O)Nc2ccccc2)cc1[N+](=O)[O-]
inactive: Potency [1] | Potency [2] | Potency [5] | Potency [19] | Potency [7] | Potency [18] | Potency [16] | max response [9] -8.72% | activity change % (negative = inhibition) [10] 2.48% | activation [11] -6.78%

O=C(O)c1ccc([N+](=O)[O-])cc1
inactive: Potency [1] | Potency [2] | Potency [17] | Potency [14] | Potency [5] | Potency [19] | Potency [7] | max response [9] 3.05% and 5.55% | activity change % (negative = inhibition) [10] -4.73%
8.52%: max response [8]

CCCCCCCCC1CO1 (configuration not stated)
-10.9%: max response [8]
inactive: activity change, negative = cytotoxicity [12] -9.26% | Potency [2] | Potency [4] | Potency [14] | Potency [6] | Potency [15] | Potency [19] | Potency [7] | Potency [18] | activation [11] -2.83%

CC(C)OCC1CO1 (configuration not stated)
inactive: Potency [2] | Potency [13] | Potency [5] | Potency [15] | Potency [7] | Potency [18] | Potency [16] | max response [9] 1.98% | activity change % (negative = inhibition) [10] 8.25% | activation [11] 0.641%
3.66%: max response [8]

O=CC(=O)c1ccccc1
inactive: Potency [1] | Potency [2] | Potency [3] | Potency [6] | Potency [15] | activation [11] -5.31%
7.18%: max response [8]

O=Nc1ccc(Nc2ccccc2)cc1
inactive: Potency [1]
active: Potency [20] 3.86 µM | Potency [2] 31.6 µM

Cc1ccc(O)c(N)c1
inactive: Potency [1] | Potency [3] | Potency [7]
active: activity change, negative = cytotoxicity [12] -124%
-35.8%: max response [8]

c1cc2c3c(c1)ccc1cccc(c13)C2
4.88%: max response [8]
inactive: Potency [2] | Potency [3] | Potency [4] | Potency [13] | Potency [17] | Potency [14] | Potency [15] | activity change % (negative = inhibition) [10] -0.0299% | activation [11] -4.21%

Oc1cc2c(cc1O)[C@H]1c3ccc(O)c(O)c3OC[C@@]1(O)C2
inactive: max response [9] -15.2% | activity change % (negative = inhibition) [10] -14.1%
active: Potency [20] 35.9 µM | Potency [3] 50.1 µM | Potency [4] 39.8 µM | Potency [17] 31.6 µM | Potency [14] 50.1 µM | Potency [5] 39.8 µM | Potency [6] 39.8 µM | Potency [15] 39.8 µM | Potency [19] 31.6 µM

CC(C)(C)C(=O)C1C(=O)c2ccccc2C1=O
active: Potency [12] 12.6 µM
inactive: Potency [3] | Potency [13] | Potency [17] | Potency [14] | Potency [6] | Potency [15] | Potency [19] | activation [11] 12%

CCCCC(CC)COP(=O)(OCC(CC)CCCC)OCC(CC)CCCC (configuration not stated)
inactive: Potency [1] | Potency [2] | Potency [3] | Potency [17] | Potency [5] | Potency [6] | Potency [15] | Potency [18] | Potency [16] | activity change % (negative = inhibition) [10] -23.6% | activation [11] -6.02%
38.7%: max response [8]
